Laboratory results reported in ChEMBL document CHEMBL4513216, “Probing the Open Global Health Chemical Diversity Library for Multistage-Active Starting Points for Next-Generation Antimalarials” (ACS Infect Dis, 2020).
Screen size: about 65,000 compounds; about 2,100 (3.2%) showed an effect of 50% or more. The median lay at about -52%. Many of the other results were omitted from the sample, so strong results are more common in it than they were.

system: Plasmodium falciparum; test: Screen against P. falciparum Asexual Blood Stage (ABS), at 5uM; format: functional, Dd2; settings: tested at 5 uM

Structure (SMILES) | INHIBITION [%]
CN(C(=O)NCc1ccncc1)C1CCN(c2ccccc2)C1=O (stereo not drawn) | -128
NC(=O)CN1CCCC(c2nccnc2Oc2cccc(F)c2)C1 (stereo not drawn) | -47.7
CN(C)c1nc(N)nc(CN2CCCC(c3ccccc3)CC2)n1 (stereo not drawn) | 54
Cc1ccsc1[C@@H]1CCN(C(=O)Cc2ccc(O)cc2)C[C@H]1O | 11.1
CC(C)c1cccc(NC(=O)Cn2c(=O)n(C)c(=O)c3sccc32)c1 | -34.2
Cc1cc(NC(=O)CN2CCCC(Cn3nc(C)nc3C)C2)n(C)n1 (stereo not drawn) | 54.5
O=c1[nH]nc2c(N3CCOCC3)nccn12 | -25.9
O=C1CCC2(CCCN(C(=O)c3cccnc3)CC2)N1 (stereo not drawn) | -40.9
CN(C(=O)CN1CCCC1Cc1ccccc1)c1ccccc1 (stereo not drawn) | 22.7
CCN(CC)Cc1cn2c(n1)CN(C(=O)Cc1ccsc1)CC2 | -53.3
CCCn1c(NCCc2ccccc2)nc2c(C)nn(C)c2c1=O | -42.9
CN(Cc1ccc(-n2cccn2)cc1)c1cc(N)nc(N)n1 | 41.7
CNS(=O)(=O)c1cccc(C(C)NCc2ccc(F)cc2F)c1 (stereo not drawn) | -3.64
OC1(CN2CCCCC2)CCN(Cc2c[nH]c(CC3CCCC3)n2)C1 (stereo not drawn) | 54.6
Cc1cccc2c(CCNC(=O)[C@H](N)c3ccccc3)c[nH]c12 | 61.2
NCC1Cc2cc(-c3cnccn3)cc(Cl)c2O1 (stereo not drawn) | -13.4
Nc1nccnc1CC1CCCN(Cc2cccc3[nH]ccc23)C1 (stereo not drawn) | 19.4
CN(Cc1ccco1)[C@@H]1CN(Cc2ccncc2)C[C@@H]2CCCO[C@@H]21 | 9.86
CC(C)(CNC(=O)CCOc1cccc(F)c1)C(N)=O | -172
CN1CCCC1CNC(=O)CCCOCc1ccccc1 (stereo not drawn) | -46.6
Cc1nc(-c2c(C)noc2C)cc(C2CCN(CC(=O)N(C)C)CC2)n1 | -74
COc1ccccc1C(=O)Nc1ccc(OC2CCN(C)CC2)cc1 | 64.2
Oc1cccc(CNC2CCN(CCc3ccncc3)CC2)c1 | -18.8
Cc1cccc(C2(CNC(=O)C(C)S(C)(=O)=O)CCCC2)c1 (stereo not drawn) | -66
O=c1[nH]c(N2CC(O)C2)nc2c1cnn2-c1ccccc1 | -202
COc1ccc(CN2C[C@@H]3OCCN(CCN(C)C)[C@@H]3C2)cc1 | 66.9
CC1(C)[C@@H]2CC=C(CN3CCCn4nc(C(=O)O)cc4C3)[C@H]1C2 | -37.3

Structure (SMILES) | INHIBITION [%]
CSCc1noc(CNC(=O)C2CCN(C3CCCCC3)CC2)n1 | -24.2
Cn1nc(COc2cccnc2)c2c1CCN(CC1CC1)C2 | -64
CC(=O)NCCNC(=O)c1cc(COc2ccccc2)[nH]n1 | -173
Cc1cnc(CN2CCOC(Cn3nc(C)cc3C)C2)cn1 (stereo not drawn) | -20.8
CCN1CCCC(CNC(=O)CCc2ccc(OC)c(F)c2)C1 (stereo not drawn) | -71.6
COc1ccccc1C(O)CNCc1c(C(C)C)nn(C)c1N(C)C (stereo not drawn) | 6.24
C[C@@H]1CN(C2CCN(Cc3nn(C)c4cccc(Cl)c34)CC2)C[C@H](C)O1 | -9.68
O=C(NC1CCC1)C1=NOC2(CCN(Cc3ccc(F)cc3)C2)C1 (stereo not drawn) | -11.6
O=C1CC2(CCCNC2)C(=O)N1Cc1ccc(Cl)cc1 (stereo not drawn) | 51.8
Cn1nc(COc2cccnc2)c2c1CCN(c1cnccn1)C2 | -72.3
COC(=O)c1ncccc1N1CCN(C(=O)CN2CCOCC2)CC1 | -131
CCn1ncc2c1CCCC2NCc1cccc2c1OCCCO2 (stereo not drawn) | -15.3
Fc1ccc(CCC2CCCN(Cc3c[nH]cn3)C2)c(F)c1 (stereo not drawn) | 61.6
Clc1ccc2nc(N3CCC(NCCCC4CCOC4)CC3)sc2c1 (stereo not drawn) | 66.2
Cc1nnc(NC(=O)C(C)n2ncc(Br)c2C)s1 (stereo not drawn) | -120
CN1CCC(Oc2ccc(-n3ccnc3-c3nccn3C)cc2)CC1 | -33.1
c1coc(CN2CCC3(CCOCC3COCC3CC3)CC2)c1 (stereo not drawn) | 62.3
COCCc1noc(CN2CCc3nn(C(C)C)c(=O)cc3C2)n1 | -60.6
O=C(CNCC1(O)CCCN(Cc2cccc(F)c2F)C1=O)NC1CC1 (stereo not drawn) | -93.9
CC(=O)N1CCN(C(=O)CN2CCCC2c2c(C)nn(C)c2C)CC1 (stereo not drawn) | -90.6
CC(C)c1nnc(CN2CCc3ccc(S(N)(=O)=O)cc32)o1 | -105
N[C@H]1CN(C(=O)c2cnc3cc(Cl)ccc3c2O)C[C@@H]1C1CC1 | -22.9
Cc1cnc(N2CCC3(CC2)CC3CN(C)Cc2cccnc2)nc1 (stereo not drawn) | -28
COc1ccc2c(c1)OC1(CCN(Cc3ccc(F)cc3)CC1)CC2=O | -50.5
CCc1ncc2c(n1)CN(CC(=O)Nc1ccc(Cl)cn1)CC2 | 59.4
Cn1ccnc1CN1CCC(c2ccnc(-c3cccc(O)c3)c2)C1 (stereo not drawn) | 30.7
